Bioassay records (PubChem)
Most compounds without a hit are left out; they make up all but 1.5% or so of the library.
PINK1 expr mod = A Quantitative High throughput Screen to Identify Chemical Modulators of PINK1 Expression; PINK1 immunofluorescence, high-content cytometry, 24 h; Potency, µM (doses to about 76.6 µM), for the others: top-dose activation (PINK1 increase), most hits filed as activators; 410,000 compounds, 0.2% hits; AID 624263, 2012; active = well fitted activation curve with a large enough effect; inconclusive = small, poorly fitted or top-dose-only effect; cell line not stated here; note: potency is the fitted concentration of half-maximal effect; % of control where 0% means no effect; nearly all actives have a fitted effect of over 65% in size
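PINK1 protein level read as immunofluorescence by microplate cytometer in a fixed, stained stable cell line after 24 h exposure to five compound concentrations, with CCCP as control.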
TCR act = Activators of T cell receptors: qHTS campaign. primary human leukocytes, anti-CD3, IL-2 HTRF, 48 h. Potency, µM (doses to about 9.22 µM), without a hit: at the highest dose activation of IL-2 secretion, actives largely listed as activators. 330,000 tested, under 10 active; note: % of control where 0% means no effect
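IL-2 release read by HTRF sandwich (Eu cryptate donor, d2 acceptor, 665 nm emission) after 48 hr exposure of primary human leukocytes to compound together with anti-CD3 beads in the absence of co-stimulatory signals.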
BRCA1 expr up = qHTS Assay to Identify Small Molecule Activators of BRCA1 Expression; Potency, µM (series often up to 46.1 µM), inactives show at the highest dose activation, actives largely listed as activators; 380,000 compounds, 1.1% hits; AID 624202, 2012; MCF7-BRCA1-FFLuc reporter, luminescence, 48 h; response scale: scaled: vehicle 0%, 10 µM genistein 100%; note: potency is the fitted concentration of half-maximal effect; nearly all actives have a fitted effect of over 80% in size
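MCF7-BRCA1-FFLuc cells, 2000/well in phenol-red-free MEM, attached 2 h then treated 48 h at 37 C. Luciferase luminescence read 15 min after reagent; normalized to genistein maximum activation (10microM) and DMSO, concentration-response fitted.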
Akt phos inh = HTS Assay for Inhibitors of Akt Phophorylation: Primary Screen. Neuro2A IGF-stimulated pAkt S473 HTRF, 20 min; hits give low values. AID 651550, 2012. activity change, % for hits at 50 µM. 360,000 compounds, 0.32% hits; in the data active = activity change below about -80%; inconclusive = mostly about -51% to -80%; note: % is set by controls: 0 for no effect and ±100 for the full control effect
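Neuro2A cells in DMEM with 0.5% FBS, overnight at 37 deg C, given compound at single 50 µM final, then IGF (6 nM final) for 20 min at 37 deg C. Lysed; phospho-Akt Ser473 by HTRF after 24 h, 665/615 ratio.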
* = called active by the depositor; i = inactive; ? = inconclusive; . = no result given; ! = a repeat was not active; [ ] = remark or other dose. Unless noted, calls come from the whole dose curve; as a rule, active = well fitted curve in the direction sought with a large enough effect; inconclusive = small, poorly fitted or top-dose-only effect, or another doubt; inactive = no such curve, though single readings can be large; an effect the other way counts as inactive or inconclusive.

SMILES	PINK1 expr mod	TCR act	BRCA1 expr up	Akt phos inh
O=C(NCC1Cc2cc(F)cc(-c3cccnc3)c2O1)c1cnn(-c2ccccc2)c1 (centres undefined)	2%	.	.	.
CC1CCN(S(=O)(=O)c2ccc3c(c2)N(CC(=O)O)C(=O)CO3)CC1	4%	.	.	.
COc1ccc(Cn2c(O)cc(=O)[nH]c2=O)cc1	2%	3%[46.1 µM]	-1%	i
O=C(c1cccs1)N1CCC(c2ccccc2)C1 (centres undefined)	0%	2%	3.5µM*	i
O=C(Nc1scc(-c2ccc(F)cc2)c1C(=O)O)c1ccco1	0%	-5%	92%	i
CN(CCO)C(=O)c1cn(C2CCN(Cc3cccc4ccccc34)CC2)nn1	2%	.	.	.
Cc1cc(C(C)(C)C)ccc1NC(=O)CC(C)(C)CC(=O)O	-2%	-4%	13µM*	i
CC(=O)c1ccc(OCc2cc(C(=O)N(C)C3CCOC3)no2)cc1 (centres undefined)	0%	3%	13µM*	i
COc1ccccc1C(=O)N[C@@H]1c2ccccc2C2(CCN(C(=O)c3ccnn3C)CC2)[C@H]1OC	0%	.	.	.
Cc1ccc(Nc2nc(N)nc(CSc3ncccn3)n2)cc1	-4%	-1%	2.2µM*	i
Cc1sc(NC(=O)C2CCCCC2)c(C#N)c1-c1ccccc1	1%	2%	7.1µM*	i
Cc1cc(C)nc(-c2cccc3c2OC(CNC(=O)C2CCOC2)C3)n1 (centres undefined)	1%	.	.	.
O=C(NCC1Cc2cccc(-c3cnccn3)c2O1)c1ccc2c(c1)OCCO2 (centres undefined)	0%	.	.	.
COc1ccc2nc3ccccc3nc2c1NC(=O)c1ccc(Br)cc1	14µM*	5%[46.1 µM]	-13%	i
CCCOC(=O)C(C)n1c(-c2ccccc2)nc2ccccc2c1=O (centres undefined)	8.9µM*	.	2%	i
CCC(C)Sc1ccc(-c2nc3cc(C)ccn3c2NC2CCCCC2)cc1 (centres undefined)	14µM*	-6%	-6%	i
COc1ccc(CCn2c(=S)[nH]c(=O)c3cccnc32)cc1OC	3%	.	14%	.
Cc1ccc2nc(-c3cccnc3)oc2c1	0%	2%	3.2µM*!	i
O=C(c1ccco1)N1CCC2(CC1)CN(c1ccccn1)C2	0%	.	.	.
Cc1nc2ccc(C(=O)N3CCc4c(cnc(C)c4CNC(=O)/C=C/c4cccs4)C3)cc2nc1C	0%	.	.	.
Cc1nc2cc(OC3(C)CCN(Cc4ccc(OC(F)(F)F)cc4)C3)ccc2s1 (centres undefined)	45µM*	.	-12%	i
Nc1nc(CSc2ncccn2)nc(Nc2ccccc2)n1	.	.	4µM*	i
O=C(Nc1ccccc1N1CCCC1)c1ccc(Br)o1	3%[38.3 µM]	5%	33%	i
Cc1ccc(C(=O)Nc2ccc3c(c2)nc(CCNC(=O)c2ccco2)n3C)cc1	?	2%	7.1µM*	i
Cc1ccc(C(C(=O)NC2CCCC2)N(Cc2cccnc2)C(=O)c2snc(C(N)=O)c2N)o1 (centres undefined)	3%	0%	-27%	-119%*
SMILES	PINK1 expr mod	TCR act	BRCA1 expr up	Akt phos inh
COc1ccc(OCC(=O)Nc2nc3ccccc3[nH]2)cc1	0%	6%	10µM*	.
Cc1ccc(C(=O)Nc2ccc(N3CCN(C)CC3)cc2)cc1	-1%	1%	1.3µM*	i
COC(=O)Cn1cc(/C=N/NC(=O)c2ccc(C#N)cc2F)c2ccccc21	11µM*	.	1%	i
CCOc1ccc(S(=O)(=O)Nc2ccccc2C(=O)Nc2ccccc2N2CCOCC2)cc1	11µM*	.	-24%	i
O=C(NC1CCCCC1)C(c1ccccc1F)N(Cc1ccco1)C(=O)Cn1nnc2ccccc21 (centres undefined)	6%	0%	-36%	.
Clc1ccc(-c2nc(CSc3ccccn3)cs2)cc1	2%	.	10µM*	i
C=CCc1c(C)nc2c(-c3ccccc3)cnn2c1N1CCOCC1	0%	1%	2.2µM*	i
CC(C)(C)C1=Nn2c(nnc2-c2ccccc2F)SC1	22%[38.3 µM]	.	-7%	i
O=C(NC1CCCC1)c1cc2cc(Br)ccc2o1	4%	-9%	3.2µM*	i
Cc1ccc(-c2noc(C3CCCN(C(=O)c4ccccc4)C3)n2)o1 (centres undefined)	3%[38.3 µM]	4%	10µM*	i
O=C(NCc1csc(-c2ccccc2)n1)c1ccco1	-1%	-4%	10µM*	i
N#Cc1c(SCC(=O)O)nc(-c2ccccc2)c2c1CCCC2	-1%	-1%	-21%	i
COc1cc(CN2CCOc3ccc(CN4CCC(O)(c5cccnc5)CC4)cc3C2)cc(OC)c1	0%	.	.	.
